Source: PubChem BioAssay
Sampled rows, rich in hits. Any-hit rate of the full collection: about 7.1%.
SW480 rerep – induces DNA re-replication in SW480 colon adenocarcinoma cells; Potency, µM (highest dose often 46.1 µM), for inactives: at the highest dose re-replication activation, usual class: activators; AID 624297; SW480 DNA re-replication, Hoechst DNA content imaging, 48 h; 340,000 tested, 1.8% active; further: potency means the concentration at half of the fitted maximal effect; % of control where 0% means no effect; nearly all actives have a fitted effect of over 55% in size
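Image-based read-out: total Hoechst fluorescence of nuclei (405 nm excitation, 500-530 nm emission), with hits raising the fraction of high-intensity nuclei. SW480 colon cells incubated 48 hr with compounds at 37 C.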
PINK1 modulator – changes PINK1 expression | 410,000 tested, 0.2% active | PINK1 immunofluorescence, high-content cytometry, 24 h | Potency, µM (titrated, usually from 76.6 µM), without a hit: at the highest dose activation (PINK1 increase), most hits filed as activators; active means well fitted activation curve with a large enough effect; inconclusive means small, poorly fitted or top-dose-only effect; cell line not stated here; further: potency means the concentration at half of the fitted maximal effect; % of control where 0% means no effect; nearly all actives have a fitted effect of over 65% in size
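Fluorescence from anti-PINK1 antibody, together with nuclear and cell stains, was scanned on a laser-scanning cytometer. Before staining, stable-line cells were incubated 24 hours with compounds at 5 concentrations; primary antibody 12 h at 10 degrees C.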
ATXN2 expr inh – ATXN2 expression inhibition. HEK-293 ATXN2-luciferase reporter, luminescence, 24 h. Potency, µM (highest dose often 57 µM), without a hit: at the highest dose activity change, negative = inhibition, hits mostly inhibitors. 360,000 tested, 0.72% active; further: potency means the concentration at half of the fitted maximal effect; on the % scale 0 is the no-effect control and ±100 the full control effect; nearly all actives have a fitted effect of over 55% in size
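qHTS (up to 57 uM final) was run with 24 h compound exposure of reporter cells at 37 °C. Each well was multiplexed: SteadyGlo luminescence measured ATXN2-luciferase expression after a fluorogenic Gly-Phe-AFC viability readout (25 uM final).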
S2 tox – viability counter-screen for ATXN expression inhibitors | Potency, µM (top dose mostly 56.7 µM), usual class: cytotoxic | 400,000 tested, 0.49% active | AID 651635 | S2 cells (HEK-293 line with an ATXN2-luciferase reporter) viability, CellTiter-Fluor protease fluorescence, 24 h; further: potency means the concentration at half of the fitted maximal effect; nearly all actives have a fitted effect of over 40% in size
MCF10A rerep – inducers of DNA re-replication in MCF 10A breast cells | MCF 10A DNA re-replication, Hoechst nuclear intensity, 48 h | Potency, µM (titrated, usually from 46.1 µM), inactives show at the highest dose activity, positive = re-replication, hits mostly activators | 350,000 tested, 2.9% active; further: potency means the concentration at half of the fitted maximal effect; % of control where 0% means no effect; nearly all actives have a fitted effect of over 50% in size
IL1B secr inh – inflammasome signaling inhibition, IL-1 beta readout | THP-1 LPS/ATP IL-1B secretion, AlphaLISA, 16 h; active compounds read low | activity change, % at 57.5 µM | 360,000 tested, 4.7% active | AID 743279; in the data active means activity change below about -50%; inconclusive means mostly about -30% to -49%; further: on the % scale 0 is the no-effect control and ±100 the full control effect
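Secreted IL-1B measured by AlphaLISA bead assay after 16 h compound exposure of THP-1 cells; compounds (final up to 57.5 uM) added 1 h before LPS (250 ng/mL) and ATP (1.25 mM) stimulation; lower signal means less secretion.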
Starred values were filed as active, the others as inactive; i = inactive; ? = inconclusive; · = no result shown; [ ] = remark or other dose. Unless noted, the call rests on the fitted dose curve; in most records, active means well fitted curve in the direction sought with a large enough effect; inconclusive means small, poorly fitted or top-dose-only effect, or another doubt; inactive means no such curve, though single readings can be large; an effect the other way counts as inactive or inconclusive.

SMILES	SW480 rerep	PINK1 modulator	ATXN2 expr inh	S2 tox	MCF10A rerep	IL1B secr inh
COC(=O)c1sc(NC(=O)c2ccco2)c(C#N)c1C	?	0%	·	i	0%	3
CCN(CC)CCOC(=O)c1ccc(N/C=C(/C#N)c2nc(-c3ccc4c(c3)OCO4)cs2)cc1	?	1%	?	i	18µM*	32
CCCCCCCCNC(=S)NCCN1CCCCC1	?	-3%	·	25µM*	12µM*	-62*
COc1cc(/C=C/c2ccc3cccc(OC)c3n2)c(OC(C)=O)c([N+](=O)[O-])c1	?	?	?	·	6.5µM*	?
COc1cccc(-c2noc(C3CCCN(C(=O)CC(C)(C)C)C3)n2)c1 (configuration not stated)	24%	3%	0%	i	0.46µM*	17
Cn1c(=O)c2c(nc(NCCOc3ccc(C(C)(C)C)cc3)n2C)n(C)c1=O	-691%	3%	-5%	i	16µM*	24
COc1cc([N+](=O)[O-])ccc1-c1ccc(/C=N\n2cnnc2)o1	3%	-1%	·	i	-5%	-13
O=C(Nc1cc(NC(=O)c2ccccc2Cl)ccc1Cl)c1ccccc1	·	1%	12%	?	·	·
CCOc1ccc2nc(C)cc(Nc3cccc([N+](=O)[O-])c3)c2c1	?	-2%	28µM*	·	18µM*	-118*
COc1cc(CNC(=O)CCCC/C=C\C(C)C)ccc1O	·	·	·	i	·	·
S=C(NCCN1CCOCC1)Nc1ccc(-c2nc3ccccc3[nH]2)cc1	-1%	6%	-21%	i	1µM*	0
CC[N+](C)(CC)CCOC(=O)C(O)(c1ccccc1)C1CCCCC1 (configuration not stated)	11%	2%	-4%	i	6%	-55*
NC(Cc1ccc(C(F)(F)F)cc1)c1csc(NC(=O)Nc2ccccc2)n1 (configuration not stated)	·	-1%	?	·	·	0
CCn1c(/C=C/c2ccccc2)nc2ccccc21	?	?	56%	i	?	-8
COc1cccc(-c2nnc(Nc3nc4c(F)cccc4s3)o2)c1	7%	·	-28%	i	16µM*	39
O=c1[nH]c(/C=C/c2ccccn2)nc2ccccc12	?	1%	·	?	?	-81*
COc1ccc2c(c1)OC(C)CN(CCNC(=O)c1cccc(N3CCNC3=O)c1)C2 (configuration not stated)	·	0%	·	i	·	·
CC(=O)OC[C@H]1O[C@@H](Oc2cc3ccc(=O)oc3cc2OC(C)=O)[C@H](OC(C)=O)[C@@H](OC(C)=O)[C@@H]1OC(C)=O	21µM*	1%	1%	·	-65%	12
COC(=O)c1cn([C@@H]2C[C@@H](C(=O)N3CCCCCC3)N(Cc3cc4ccccc4s3)C2)nn1	·	0%	·	?	·	·
COc1cccc(CC(=O)OCC(=O)NCCc2ccc(F)cc2)c1	-13%	1%	10%	i	0%	11
Cc1cc(Br)ccc1NC(=O)CNC(=O)Cn1ncc(Cl)c(Cl)c1=O	?	-2%	4.7µM*	3.4µM*	1.2µM*	-98*
O=C(Nc1ccc(N2CCN(C(=O)c3ccco3)CC2)c(Cl)c1)c1cccs1	3%	1%	?	i	?	-63*
COc1ccc(OC)c(NC(=O)Nc2cccc(OCc3cc(=O)n4cc(C)ccc4n3)c2)c1	·	0%	·	·	·	·
CN(C(=O)c1cnn(-c2ncc3c(n2)-c2ccccc2CCC3)c1C1CC1)C1CCOC1 (configuration not stated)	·	0%	·	i	·	·
COc1cccc(/C=C2/Sc3ccc(C(=O)NCCN4CCCC4)cc3NC2=O)c1	-4%	-2%	·	?	-6%	?
SMILES	SW480 rerep	PINK1 modulator	ATXN2 expr inh	S2 tox	MCF10A rerep	IL1B secr inh
Cn1cc(C2NC(=O)c3ccccc3N2)c2ccccc21 (configuration not stated)	5.8µM*	12%	11%	?	2.9µM*	29
O=C(CC1C(=O)NCCN1CC1CCCCC1)NCc1cc(F)ccc1F (configuration not stated)	-9%	0%	-23%	i	-4%	-11
COc1ccccc1OCCCCNCCO	-1%	4%[38.3 µM]	-6%	i	-7%	9
CCc1cccc(C)c1NC(=O)c1cc(S(=O)(=O)N(Cc2ccc(C(=O)OC)cc2)Cc2ccc(OC)c(OC)c2)ccc1F	·	0%	·	·	·	·
COc1ccc(CCNC(=O)c2cnn(-c3nccc(-c4ccco4)n3)c2C)cc1	·	-1%	·	i	·	·
Nc1nonc1C(=O)NCCNCc1cc(Br)ccc1OCc1ccccc1F	5%	0%	?	i	25%	-56*
COc1cc(OC)c2c(-c3cccc(-c4ccc(C(C)=O)cc4)c3)cc(=O)oc2c1	4.1µM*	2%	2%	i	0.65µM*	55
Cc1cc(/C=C2\SC(=Nc3ccccc3)NC2=O)c(C)n1-c1ccc(S(N)(=O)=O)cc1	7.3µM*	1%	?	i	17%	-13
CC(=O)Nc1cccc(-c2ccnc3c2CC(C(=O)NCc2ccc(F)c(F)c2)O3)c1 (configuration not stated)	·	5%	-6%	i	·	63
O=C1C=C(c2ccc(-c3ccccc3)cc2)C[C@@H](c2ccc3c(c2)OCO3)C1	-10%	0%	3%	i	23%	30
CN(C)CC1CCC/C(=C\c2ccc(OC(=O)/C=C/c3ccccc3)cc2)C1=O (configuration not stated)	?	-1%	25µM*	·	4%	-111*
Cc1ccccc1-c1cnc(C(O)c2ccc(Cl)c(F)c2)[nH]1 (configuration not stated)	·	6%	3%	i	·	-62*
Cc1ccc(C)c(-c2nnc(NC(=O)c3ccc4c(c3)OCCO4)o2)c1	·	8%	·	·	·	·
C/C=C(/CCC1NCCc2c1[nH]c1ccccc21)[Si](C)(C)C (configuration not stated)	?	-5%	?	?	?	-99*
FC(F)Oc1ccc(NC(=S)NNc2ccnc3cc(Cl)ccc23)cc1	12µM*	?	?	?	?	-93*
COc1cc(/C=C(\C#N)C(=O)Nc2ccc(C)cc2)ccc1OCc1cc(=O)n2nc(C)sc2n1	·	4%	-6%	i	·	·
COc1ccc(Nc2cc(C(=O)NCc3ccccc3)c3ccccc3n2)cc1OC	·	1%	18%	i	·	·
CC(=O)c1cccc([N+](=O)[O-])c1	-5%	1%	3%	i	7%	5
COC(=O)Nc1ccc2c(c1)N(C(=O)CCCl)c1ccccc1S2	?	5%	20%	?	?	-96*
COc1ccc2cc(C(=O)NCc3ccccc3CN3CCCC3)ccc2c1	64%	9%	?	i	33%	-68*
